This is an account of results in PubChem BioAssay (Tox21).

Records with an inconclusive call do not appear. Entries that show only a call come without a potency. Unmarked numbers belong to inactive results. Active and inactive are the calls of the source. The call rests on the fitted dose curve; in most records, active means well fitted activation curve with a large enough effect in the repeat runs; inconclusive means weak or mixed curves; inactive means flat fitted curve, though single readings scatter.

This test in a line: A CellTox Green Cytotoxicity Assay to monitor cytotoxicity in HEK293 cells - 8 hour (AID 1224884). Further: nearly all actives have a fitted effect of over 35% in size. The following applies: CellTox Green fluorescence; series mostly up to 76.8 µM. The method in brief:
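Each value comes from one timepoint of a single continuous run in which HEK293 cells with CellTox Green were exposed to compound for up to 40 h at 37 C, dye fluorescence rising with cell death.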
On to `CCOc1ncc(F)c(=O)[nH]1`, for which the Potency result is “inactive”.
For `CC(O)Cn1cnc2c1c(=O)n(C)c(=O)n2C` (stereo not drawn), the Potency result is “inactive”.
Regarding `CCCCCCCC/C=C/C(=O)O`, the Potency entry is “inactive”.
Take `CCN(CC)CCOc1ccccc1C(=O)CCc1ccccc1`: the Potency result was “inactive”.
The same measure, in the same setting: the entry for `Nc1ccn([C@H]2CS[C@@H](CO)O2)c(=O)n1` is “inactive”; for `O=C(O)CCCc1c[nH]c2ccccc12` it is “inactive”.
Still for that read-out and setting: as for `CNc1c2c(nn1C)CCCC2`, the entry is “inactive”.
For the compound `CCNc1nc(N)nc(Cl)n1`, the Potency result is “inactive”.
Same read-out and setting: as for `CCCOC(=O)c1c(Cl)c(Cl)c(Cl)c(Cl)c1C(=O)OCCC`, the entry is “inactive”; as for `CN=C(N)NC(=O)Nc1c(C)cccc1C`, “inactive”; as for `O=S(=O)(O)CO`, “inactive”.
On the same count and under the same terms, the entry for `CC(=O)OC(C)C[N+](C)(C)C` (stereo not drawn) is “inactive”; for `CCC(CO)(CO)CO` it is “inactive”; for `CSSc1ccoc1C` it is “inactive”.
Turning to `O=CNNC=O`, the Potency result was “inactive”.
On the same count and under the same terms, the entry for `CC(C)N=C=NC(C)C` is “inactive”.
Still for that read-out and setting: the entry for `CC(=O)N[C@@H](Cc1ccc(O)cc1)C(=O)O` is “inactive”; for `CC(=O)Oc1cccc(O)c1` it is “inactive”.
`CC(C)(C(=O)c1cccnc1)c1cccnc1`: the Potency result is “inactive”.
Still for that read-out and setting: as for `C=CC(=O)NC(C)C`, the entry is “inactive”; as for `COc1cc(OC)c2ccc(=O)oc2c1`, “inactive”; as for `CC(C)C1CCC(C(=O)N[C@H](Cc2ccccc2)C(=O)O)CC1` (stereo partly drawn), “inactive”.
On the same count and under the same terms, as for `CC(C)(O)CCc1ccccc1`, the entry is “inactive”; as for `Nc1nc(-c2ccc([N+](=O)[O-])cc2)cs1`, “inactive”; as for `Cc1cc(CCC(=O)OCCOCCOCCOC(=O)CCc2cc(C)c(O)c(C(C)(C)C)c2)cc(C(C)(C)C)c1O`, “inactive”.
Same read-out and setting: as for `O=C(O)CCS`, the entry is “inactive”.
In the case of `COc1ccc2nc(S(=O)Cc3ncc(C)c(OC)c3C)[nH]c2c1` (stereo not drawn), the Potency result is “inactive”.
Turning to `C[C@H](CS)C(=O)N1CCC[C@H]1C(=O)O`, the Potency result was “inactive”.
For the compound `Cc1ccc(Cl)cc1N`, the Potency result is “inactive”.
With `CN1C(CSCC(F)(F)F)Nc2cc(Cl)c(S(N)(=O)=O)cc2S1(=O)=O` (stereo not drawn), the Potency entry was “inactive”.
As for `Cc1cc([N+](=O)[O-])ccc1N`, the Potency result is “inactive”.
Consider `CC[C@H]1OC(=O)[C@H](C)[C@@H](O[C@H]2C[C@@](C)(OC)[C@@H](O)[C@H](C)O2)[C@H](C)[C@@H](O[C@@H]2O[C@H](C)C[C@H](N(C)C)[C@H]2O)[C@](C)(O)C[C@@H](C)CN(C)[C@H](C)[C@@H](O)[C@]1(C)O`, for which the Potency entry is “inactive”.
Regarding `CCCCCCCCCCCCCOC(=O)CCSCCC(=O)OCCCCCCCCCCCCC`, the cytotoxicity increase was 12.5% [at 15.8 µM].
In the case of `CC(=O)NNC(C)=O`, the Potency result is “inactive”.
On the same count and under the same terms, as for `CC[C@H]1OC(=O)[C@H](C)[C@@H](O[C@H]2C[C@@](C)(OC)[C@@H](O)[C@H](C)O2)[C@H](C)[C@@H](O[C@@H]2O[C@H](C)C[C@H](N(C)C)[C@H]2O)[C@](C)(O)C[C@@H](C)/C(=N\OCOCCOC)[C@H](C)[C@@H](O)[C@]1(C)O`, the entry is “inactive”; as for `CNC1CCCN(c2c(F)cc3c(=O)c(C(=O)O)cn(C4CC4)c3c2OC)C1` (stereo not drawn), “inactive”.
With `Cc1ccc(NC(=O)N(C)C)cc1NC(=O)N(C)C`, the Potency result was “inactive”.
With `CC[C@@H](CO)NCCN[C@@H](CC)CO`, the Potency entry was “inactive”.
